# Screen size: about 360,000 compounds; about 3,900 (1.1%) were called active. This is one part of a sample in which actives are shown more often than they occur.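 The calls were made as follows: active = mean replicate inhibition score of at least 50 and every replicate individually at or above 50; inconclusive = only one of the two criteria met; inactive = mean below 50 and not all replicates reaching 50.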
# Test: inhibitors of HIV-1 Env-driven cell-cell fusion, primary screen, HeLa-JRFL effector, CEM21 target cells, luciferase (AID 651610);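 also: 0% = plate neutral controls and 100% = maraviroc near 300 nM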
# Settings: stronger effect = higher value; at 16.7 µM unless noted
row,SMILES,inhibition
1,C[C@@H]1CN([C@H](C)CO)C(=O)c2cc(NS(=O)(=O)c3ccccc3)ccc2O[C@H]1CN(C)C(=O)Nc1ccc2c(c1)OCO2,-19.2% (inactive)
2,C[C@H]1CN([C@@H](C)CO)C(=O)Cc2cc(NC(=O)Nc3ccc(F)cc3)ccc2O[C@H]1CN(C)S(=O)(=O)c1ccccc1,54% (inactive)
3,Cc1ccc(S(=O)(=O)N[C@H]2CC[C@@H](CC(=O)NCc3ccc(Cl)c(Cl)c3)O[C@H]2CO)cc1,16.7% (inactive)
4,C[C@@H]1CN([C@@H](C)CO)C(=O)c2cc(NS(=O)(=O)c3cn(C)cn3)ccc2O[C@@H](C)CCCCO[C@H]1CN(C)S(=O)(=O)c1cn(C)cn1,2.07% (inactive)
5,CSCCC(C(=O)NC(C)(C)C)n1c(-c2ccccc2)nc2ccccc21 (centres undefined),56.4% [at 12.3 µM] (active)
6,C[C@@H]1CCCCO[C@@H](CN(C)Cc2ccncc2)[C@H](C)CN([C@@H](C)CO)C(=O)c2cc(NS(=O)(=O)c3ccccc3)ccc2O1,18.8% (inactive)
7,O=C(CSc1nc(O)c(Cc2ccccc2)c(=O)[nH]1)Nc1nc2c(s1)CCCC2,25.1% [at 12.3 µM] (inactive)
8,CCCN(C)C[C@H]1OCCCC[C@@H](C)Oc2ccc(N(C)C)cc2C(=O)N([C@H](C)CO)C[C@@H]1C,0.797% (inactive)
9,O=C(C[C@H]1CC[C@H]2[C@@H](COC[C@@H](O)CN2Cc2nccs2)O1)NCc1ccccc1Cl,6.96% (inactive)
10,C[C@H](O)C#Cc1cnc2c(c1)C(=O)N([C@@H](C)CO)C[C@H](C)[C@@H](CN(C)C(=O)c1ccncc1)O2,-14.6% (inactive)
11,COc1ccc2c3c(n(C)c2c1)[C@@H](CO)N(C(C)=O)CC31CCN(C(=O)C2CC2)CC1,3.46% (inactive)
12,Cc1cc(C(=O)N2CCC(C(=O)O)CC2)c(C(F)(F)F)o1,87.5% [at 12.3 µM] (active)
13,C[C@@H]1CCCCO[C@@H](CN(C)C(=O)Nc2ccccc2)[C@@H](C)CN([C@@H](C)CO)C(=O)c2cc(N(C)C)ccc2O1,-2.93% (inactive)
14,Cc1ccc(S(=O)(=O)N(C)C[C@@H]2OCCCC[C@H](C)Oc3ccc(NS(=O)(=O)c4cn(C)cn4)cc3C(=O)N([C@H](C)CO)C[C@@H]2C)cc1,-30.7% (inactive)
15,O=C(C[C@@H]1CC[C@@H]2[C@H](COC[C@H](O)CN2Cc2ccc(F)cc2)O1)NCc1ccncn1,-13.2% (inactive)
16,CN1CCN(C(=O)C[C@H]2C[C@@H]3c4cc(NC(=O)NC5CCCC5)ccc4O[C@@H]3[C@@H](CO)O2)CC1,-8.97% (inactive)
17,CC(C)c1cn(CC[C@@H]2CC[C@@H](NC(=O)C3CC3)[C@H](CO)O2)nn1,7.45% (inactive)
18,O=C(Nc1cc(Cl)cc(Cl)c1)N[C@H]1CC[C@@H](CCNS(=O)(=O)c2cccc(F)c2)O[C@H]1CO,0.313% (inactive)
19,CCOC(=O)C1Cn2c(nc3c(c2=O)C(C)(CC)Cc2ccccc2-3)S1 (centres undefined),-68.6% [at 12.3 µM] (inactive)

row,SMILES,inhibition
1,CCOC(=O)CNC(=O)N(C)[C@H]1C[C@H]2c3[nH]c4c(-c5ccc6c(c5)OCO6)cccc4c3CCN2C(=O)[C@H]1[C@H](C)O,-112% [at 12.3 µM] (inactive)
2,COc1ccc(NC(=O)Nc2ccc3c(c2)C(=O)N([C@@H](C)CO)C[C@@H](C)[C@H](CN(C)C(=O)NC(C)C)OCCCC[C@H](C)O3)cc1,11.6% (inactive)
3,CCn1c(SCc2cc(=O)n3ccsc3n2)nc2ccccc21,9.35% [at 12.3 µM] (inactive)
4,C[C@H](CO)N1C[C@H](C)[C@@H](CN(C)S(=O)(=O)c2cccc(F)c2)OCc2ccccc2-c2c(n(C)c3ccccc23)C1=O,56% (active)
5,COC(=O)[C@]12C[C@H](CC(=O)NCCCCc3ccccc3)C(=O)N(Cc3ccc4c(c3)OCO4)C1=C[C@H](C(C)(C)C)O[C@@H]2C,-19.5% [at 12.3 µM] (inactive)
6,O=C(COc1cc(Cl)c(Cl)cc1Cl)NCCc1ccccn1,-1.39% [at 12.3 µM] (inactive)
7,C[C@H](CO)N1C[C@H](C)[C@@H](CN(C)S(=O)(=O)c2ccc(Cl)cc2)Oc2ccc(NS(=O)(=O)c3cccs3)cc2CC1=O,-22% (inactive)
8,COc1ccc(CNc2ncnc3ccccc23)cc1,77% [at 12.3 µM] (active)
9,CSc1nnc(NC(=O)c2nc(S(=O)(=O)Cc3ccc(C)cc3)ncc2Cl)s1,73.8% [at 12.3 µM] (active)
10,CC(C)NC(=O)Nc1ccc2c(c1)CC(=O)N([C@H](C)CO)C[C@@H](C)[C@H](CN(C)S(=O)(=O)c1ccccc1)O2,2.93% (inactive)
11,COc1cccc(Nc2nc(N)c([N+](=O)[O-])c(NCc3ccco3)n2)c1,56.2% [at 12.3 µM] (active)
12,Cc1ccccc1N1CCN(C(=O)c2cccnc2)CC1,6.64% [at 12.3 µM] (inactive)
13,CCCCn1c(SCC(=O)N2CCOCC2)nc2c1c(=O)n(C)c(=O)n2C,-4.99% [at 12.3 µM] (inactive)
14,C[C@@H]1CCCCO[C@@H](CN(C)Cc2ccc3c(c2)OCO3)[C@@H](C)CN([C@@H](C)CO)C(=O)c2cc(NC(=O)C3CCCCC3)ccc2O1,-19.5% (inactive)
15,Cc1noc(C)c1S(=O)(=O)Nc1ccc2c(c1)CC(=O)N([C@H](C)CO)C[C@@H](C)[C@@H](CN(C)Cc1ccc(C(=O)O)cc1)O2,20.1% (inactive)
16,C[C@@H]1CN([C@@H](C)CO)S(=O)(=O)c2ccc(C#C[C@@H](C)O)cc2O[C@@H]1CN(C)CC1CC1,-13.5% (inactive)
17,COc1ccc(NC(=O)Nc2ccc3c(c2)C(=O)N([C@H](C)CO)C[C@@H](C)[C@@H](CN(C)C(=O)NC(C)C)OCCCC[C@H](C)O3)cc1,-15.9% (inactive)
18,C/C=C/c1cnc2c(c1)C(=O)N([C@H](C)CO)C[C@H](C)[C@@H](CN(C)C(=O)Nc1ccc(C(F)(F)F)cc1)O2,0.996% (inactive)
19,COc1ccc(CNC(=O)C[C@H]2CC[C@H](NC(=O)Nc3ccc4c(c3)OCO4)[C@H](CO)O2)cc1,15.7% (inactive)

# Source: PubChem BioAssay AID651610 (Broad Institute, 2012)
